Laboratory results reported in the supplement of paper PMC10849652.
Of roughly 7,900 targets only a part is listed; those with a hit were picked by preference. About 0.6% of all pairs of compound and target were hits.

Assays:
Test in all cases: log2 fold change, soluble protein after heating vs DMSO (PISA); higher = thermal stabilisation; K562 cells, 10 uM, 30 min; active = over 0.2 and 3.5 SD of the protein, either way, in both replicates (recomputed)
[1] = compound: C1=CC=C(C=C1)[C@H](COC2=CC3=C(C=C2)NC(=O)N3)NC(=O)C4=CC=CN(C4=O)CC5=CC(=C(C=C5)F)F
In short: (§1)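 Values are thermal stability changes relative to control samples and are taken from duplicates. They are stated as log2 fold changes. Before quantification by TMTpro 16plex LC-MS/MS with equalised channel sums, K562 cells at 2×10^6 cells/mL were treated with 10 μM compound for 30 min, heated in aliquots for 3 min across 48°C-58°C, pooled, extracted in PBS with 0.5% NP-40 at 4°C, and centrifuged at 21,000xg for 90 min to give the soluble supernatant.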

[2] = compound: CC1=C(SC2=C1C(=N[C@H](C3=NN=C(N32)C)CC(=O)N)C4=CC=C(C=C4)Cl)C
In short: as §1

[3] = compound: CC1=C2C(=CC=C1)N=C(N(C2=O)C3=CC=CC=C3C)CN4C=NC5=C(N=CN=C54)N
In short: as §1

[4] = compound: Cc1sc2c(c1C)C(c1ccc(Cl)cc1)=N[C@@H](CC(=O)OC(C)(C)C)c1nnc(C)n1-2
In short: as §1

[5] = compound: c1ccc([C@@H]2C[C@H]2NC2CCNCC2)cc1
In short: as §1

Measured: log2 fold change

RPP25L (UniProt Q8N5L8)
UniProt Q8N5L8, sequence (Q8N5L8 whole entry, looked up): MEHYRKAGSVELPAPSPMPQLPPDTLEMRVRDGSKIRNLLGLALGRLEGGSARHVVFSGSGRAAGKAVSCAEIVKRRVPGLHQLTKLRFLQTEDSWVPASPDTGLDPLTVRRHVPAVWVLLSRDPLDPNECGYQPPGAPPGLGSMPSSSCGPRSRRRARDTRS
inactive: [1] 0.032 | [2] -0.018 | [3] 0.026 | [4] 0.143 | [5] 0.033

SHROOM2 (UniProt Q13796)
UniProt Q13796, sequence (Q13796 whole entry, looked up): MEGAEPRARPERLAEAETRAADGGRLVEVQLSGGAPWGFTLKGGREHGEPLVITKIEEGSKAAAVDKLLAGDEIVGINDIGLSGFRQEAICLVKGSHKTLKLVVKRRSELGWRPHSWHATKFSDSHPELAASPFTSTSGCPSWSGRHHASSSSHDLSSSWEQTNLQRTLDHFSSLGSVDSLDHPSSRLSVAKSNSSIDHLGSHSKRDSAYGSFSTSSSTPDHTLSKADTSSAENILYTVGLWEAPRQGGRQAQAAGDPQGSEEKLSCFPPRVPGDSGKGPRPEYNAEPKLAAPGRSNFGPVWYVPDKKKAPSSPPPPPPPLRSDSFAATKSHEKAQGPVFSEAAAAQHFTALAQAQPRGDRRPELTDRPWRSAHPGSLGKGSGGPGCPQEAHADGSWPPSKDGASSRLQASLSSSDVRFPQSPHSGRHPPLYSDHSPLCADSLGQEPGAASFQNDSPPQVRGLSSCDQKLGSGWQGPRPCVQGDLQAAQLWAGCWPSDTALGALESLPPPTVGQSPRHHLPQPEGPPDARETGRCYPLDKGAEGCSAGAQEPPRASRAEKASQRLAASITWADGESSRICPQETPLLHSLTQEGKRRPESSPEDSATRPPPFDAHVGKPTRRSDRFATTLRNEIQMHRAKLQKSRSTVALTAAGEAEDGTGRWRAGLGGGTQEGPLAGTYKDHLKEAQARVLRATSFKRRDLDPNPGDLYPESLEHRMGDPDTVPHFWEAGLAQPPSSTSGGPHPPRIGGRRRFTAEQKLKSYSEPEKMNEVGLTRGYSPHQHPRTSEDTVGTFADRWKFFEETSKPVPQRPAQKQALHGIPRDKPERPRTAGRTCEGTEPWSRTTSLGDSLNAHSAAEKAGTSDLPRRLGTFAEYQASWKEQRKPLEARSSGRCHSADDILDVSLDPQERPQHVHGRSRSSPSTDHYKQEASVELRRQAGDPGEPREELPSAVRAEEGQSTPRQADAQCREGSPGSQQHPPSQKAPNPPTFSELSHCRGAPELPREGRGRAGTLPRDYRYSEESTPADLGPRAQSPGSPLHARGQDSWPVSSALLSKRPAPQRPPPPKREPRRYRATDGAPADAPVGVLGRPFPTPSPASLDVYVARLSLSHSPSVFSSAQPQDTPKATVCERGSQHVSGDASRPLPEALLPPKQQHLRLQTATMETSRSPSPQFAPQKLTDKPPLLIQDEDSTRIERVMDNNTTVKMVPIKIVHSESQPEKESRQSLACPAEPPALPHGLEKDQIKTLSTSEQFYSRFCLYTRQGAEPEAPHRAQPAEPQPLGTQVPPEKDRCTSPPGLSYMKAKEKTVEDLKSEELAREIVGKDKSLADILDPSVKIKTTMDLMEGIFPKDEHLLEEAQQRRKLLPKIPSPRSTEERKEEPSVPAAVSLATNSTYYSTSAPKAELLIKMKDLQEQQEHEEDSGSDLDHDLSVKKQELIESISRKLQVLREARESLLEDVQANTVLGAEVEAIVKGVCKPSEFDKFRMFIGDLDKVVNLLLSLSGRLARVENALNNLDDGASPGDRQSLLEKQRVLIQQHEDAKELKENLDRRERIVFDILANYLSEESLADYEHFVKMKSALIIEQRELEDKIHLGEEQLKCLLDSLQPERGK
inactive: [1] 0.105 | [2] 0.102 | [3] 0.103 | [4] -0.008 | [5] -0.072

RRAGC (UniProt Q9HB90)
UniProt Q9HB90, sequence (Q9HB90 whole entry, looked up): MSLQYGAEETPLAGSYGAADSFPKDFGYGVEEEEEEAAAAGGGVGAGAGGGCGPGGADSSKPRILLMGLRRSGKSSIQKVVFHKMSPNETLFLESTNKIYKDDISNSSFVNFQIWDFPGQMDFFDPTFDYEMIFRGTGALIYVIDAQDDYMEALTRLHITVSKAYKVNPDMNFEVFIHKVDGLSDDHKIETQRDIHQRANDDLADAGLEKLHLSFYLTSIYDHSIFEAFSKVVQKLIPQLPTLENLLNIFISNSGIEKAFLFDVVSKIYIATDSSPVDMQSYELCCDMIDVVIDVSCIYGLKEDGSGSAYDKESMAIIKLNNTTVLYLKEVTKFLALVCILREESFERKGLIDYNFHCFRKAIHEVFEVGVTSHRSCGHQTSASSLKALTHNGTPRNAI
inactive: [1] 0.009 | [2] 0.104 | [3] 0.095 | [4] -0.041 | [5] 0.009

RAB3IL1 (UniProt Q8TBN0)
UniProt Q8TBN0, sequence (Q8TBN0 whole entry, looked up): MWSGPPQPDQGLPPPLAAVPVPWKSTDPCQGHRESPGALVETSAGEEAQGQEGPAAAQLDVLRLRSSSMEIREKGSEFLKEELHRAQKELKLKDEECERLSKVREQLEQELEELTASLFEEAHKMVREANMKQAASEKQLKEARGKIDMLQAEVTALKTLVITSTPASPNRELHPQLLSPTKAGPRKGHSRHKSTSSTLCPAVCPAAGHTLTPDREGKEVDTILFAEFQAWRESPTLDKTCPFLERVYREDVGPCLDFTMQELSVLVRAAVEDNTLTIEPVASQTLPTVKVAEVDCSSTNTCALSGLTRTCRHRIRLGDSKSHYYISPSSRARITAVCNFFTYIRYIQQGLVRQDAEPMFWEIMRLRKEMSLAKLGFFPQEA
inactive: [1] 0.018 | [2] -0.013 | [3] 0.078 | [4] -0.03 | [5] -0.076

ROCK2 (UniProt O75116)
UniProt O75116, sequence (O75116 whole entry, looked up): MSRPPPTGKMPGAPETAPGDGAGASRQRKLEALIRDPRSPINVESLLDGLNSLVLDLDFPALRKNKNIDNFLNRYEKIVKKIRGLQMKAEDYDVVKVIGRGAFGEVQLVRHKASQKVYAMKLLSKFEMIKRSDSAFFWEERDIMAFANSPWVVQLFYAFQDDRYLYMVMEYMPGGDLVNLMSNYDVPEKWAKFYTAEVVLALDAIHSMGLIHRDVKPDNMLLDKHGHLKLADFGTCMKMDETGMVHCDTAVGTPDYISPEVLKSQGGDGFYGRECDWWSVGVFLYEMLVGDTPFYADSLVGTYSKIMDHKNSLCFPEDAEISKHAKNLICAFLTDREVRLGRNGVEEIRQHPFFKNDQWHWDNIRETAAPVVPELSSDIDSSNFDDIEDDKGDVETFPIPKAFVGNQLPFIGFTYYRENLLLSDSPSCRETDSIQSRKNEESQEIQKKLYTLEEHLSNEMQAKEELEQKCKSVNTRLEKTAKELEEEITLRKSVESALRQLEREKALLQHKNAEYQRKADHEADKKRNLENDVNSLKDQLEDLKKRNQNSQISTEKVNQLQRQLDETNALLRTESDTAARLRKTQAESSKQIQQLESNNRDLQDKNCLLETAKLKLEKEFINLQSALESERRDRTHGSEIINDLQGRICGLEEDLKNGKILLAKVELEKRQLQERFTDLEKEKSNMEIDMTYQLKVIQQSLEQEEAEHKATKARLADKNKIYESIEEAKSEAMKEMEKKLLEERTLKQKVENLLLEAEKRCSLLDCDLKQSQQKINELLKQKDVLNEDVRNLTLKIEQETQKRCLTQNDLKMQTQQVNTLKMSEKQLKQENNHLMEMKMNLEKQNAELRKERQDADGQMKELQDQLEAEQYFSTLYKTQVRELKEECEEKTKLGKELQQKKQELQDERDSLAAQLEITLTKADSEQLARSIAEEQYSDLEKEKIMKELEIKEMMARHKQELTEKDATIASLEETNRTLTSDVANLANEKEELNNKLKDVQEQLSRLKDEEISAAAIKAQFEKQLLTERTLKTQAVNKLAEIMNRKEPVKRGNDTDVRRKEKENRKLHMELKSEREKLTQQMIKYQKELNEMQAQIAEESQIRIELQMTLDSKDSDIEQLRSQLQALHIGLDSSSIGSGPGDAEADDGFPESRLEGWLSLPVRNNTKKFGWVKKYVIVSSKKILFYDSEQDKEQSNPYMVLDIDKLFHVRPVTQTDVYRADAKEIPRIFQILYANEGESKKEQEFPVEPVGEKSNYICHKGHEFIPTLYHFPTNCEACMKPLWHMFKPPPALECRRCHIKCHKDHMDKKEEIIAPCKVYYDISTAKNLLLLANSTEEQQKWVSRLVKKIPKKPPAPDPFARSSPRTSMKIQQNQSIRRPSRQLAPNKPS
inactive: [1] -0.026 | [2] 0.003 | [3] 0.085 | [4] 0.024 | [5] -0.01

RAF1 isoform 2 (UniProt P04049)
inactive: [1] -0.08 | [2] 0.201 | [3] 0.222 | [4] -0.07 | [5] -0.105

RPS5 (UniProt P46782)
inactive: [1] 0.049 | [2] -0.144 | [3] -0.214 | [4] 0.082 | [5] 0.001

RSL1D1 (UniProt O76021)
inactive: [1] 0.18 | [2] -0.349 | [3] -0.241 | [4] 0.178 | [5] 0.031

RPS25 (UniProt P62851)
inactive: [1] 0.046 | [2] -0.166 | [3] -0.139 | [4] 0.09 | [5] 0.002

RBM39 (UniProt Q14498)
UniProt Q14498, sequence (Q14498 whole entry, looked up): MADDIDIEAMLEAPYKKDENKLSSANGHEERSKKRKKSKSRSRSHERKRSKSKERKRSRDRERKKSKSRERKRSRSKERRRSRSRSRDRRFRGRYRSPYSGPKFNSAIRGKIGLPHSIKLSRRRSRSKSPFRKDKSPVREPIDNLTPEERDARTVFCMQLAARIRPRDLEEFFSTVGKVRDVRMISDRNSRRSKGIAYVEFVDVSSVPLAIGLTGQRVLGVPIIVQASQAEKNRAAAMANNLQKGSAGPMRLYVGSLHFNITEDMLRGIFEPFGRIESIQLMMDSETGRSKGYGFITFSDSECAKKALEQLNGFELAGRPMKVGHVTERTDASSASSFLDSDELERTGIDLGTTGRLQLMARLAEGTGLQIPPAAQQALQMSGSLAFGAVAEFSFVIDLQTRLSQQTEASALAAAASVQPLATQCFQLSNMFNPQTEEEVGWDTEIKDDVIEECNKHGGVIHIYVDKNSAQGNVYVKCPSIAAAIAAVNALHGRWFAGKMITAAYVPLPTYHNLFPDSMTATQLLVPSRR
inactive: [1] 0.015 | [2] -0.004 | [3] -0.02 | [4] 0.019 | [5] 0.158

SCYL3 isoform 2 (UniProt Q8IZE3)
inactive: [1] -0.014 | [2] -0.006 | [3] 0.055 | [4] 0.041 | [5] -0.113

RRS1 (UniProt Q15050)
UniProt Q15050, sequence (Q15050 whole entry, looked up): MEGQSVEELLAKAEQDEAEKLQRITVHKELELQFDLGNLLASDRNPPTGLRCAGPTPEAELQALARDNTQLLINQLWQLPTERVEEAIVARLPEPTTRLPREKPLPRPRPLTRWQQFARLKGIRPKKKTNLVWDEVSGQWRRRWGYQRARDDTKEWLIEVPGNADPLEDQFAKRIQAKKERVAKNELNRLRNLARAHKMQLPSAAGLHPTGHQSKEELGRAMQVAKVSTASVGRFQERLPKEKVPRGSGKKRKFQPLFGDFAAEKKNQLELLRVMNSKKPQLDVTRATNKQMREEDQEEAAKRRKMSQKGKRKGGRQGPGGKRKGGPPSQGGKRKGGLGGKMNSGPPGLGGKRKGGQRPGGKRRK
inactive: [1] 0.168 | [2] -0.368 | [3] -0.187 | [4] 0.246 | [5] -0.006
